Data from PubChem BioAssay (Tox21).
Results filed as inconclusive are left out. Activity calls are given as the source filed them. Unless noted, calls follow the shape of the dose curve; as a rule, active = well fitted curve in the direction sought with a large enough effect in the repeat runs; inconclusive = weak or mixed curves; inactive = no such curve, though single readings can be large; an effect the other way counts as inactive or inconclusive.

Experiments:
[1] = qHTS assay to identify small molecule antagonists of the estrogen related receptor (ERR) signaling pathway from Tox21 library - cell viability counter screen (AID 1224834); also: nearly all actives have a fitted effect of over 30% in size
How it was run: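 Cytotoxicity of test substances is gauged in the same ERR cells used for the antagonist screen, after 17.5 h of compound treatment at 37 C, by CellTiter-Fluor fluorescence measured after 30 min.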

[2] = target: Luciferin 4-monooxygenase (Photinus pyralis) (UniProt P08659); test: qHTS assay to identify small molecule inhibitors of firefly luciferase (AID 1224835); also: series mostly up to about 120 µM; nearly all actives have a fitted effect of over 25% in size
Sequence of Luciferin 4-monooxygenase (Photinus pyralis) (P08659 whole entry, looked up): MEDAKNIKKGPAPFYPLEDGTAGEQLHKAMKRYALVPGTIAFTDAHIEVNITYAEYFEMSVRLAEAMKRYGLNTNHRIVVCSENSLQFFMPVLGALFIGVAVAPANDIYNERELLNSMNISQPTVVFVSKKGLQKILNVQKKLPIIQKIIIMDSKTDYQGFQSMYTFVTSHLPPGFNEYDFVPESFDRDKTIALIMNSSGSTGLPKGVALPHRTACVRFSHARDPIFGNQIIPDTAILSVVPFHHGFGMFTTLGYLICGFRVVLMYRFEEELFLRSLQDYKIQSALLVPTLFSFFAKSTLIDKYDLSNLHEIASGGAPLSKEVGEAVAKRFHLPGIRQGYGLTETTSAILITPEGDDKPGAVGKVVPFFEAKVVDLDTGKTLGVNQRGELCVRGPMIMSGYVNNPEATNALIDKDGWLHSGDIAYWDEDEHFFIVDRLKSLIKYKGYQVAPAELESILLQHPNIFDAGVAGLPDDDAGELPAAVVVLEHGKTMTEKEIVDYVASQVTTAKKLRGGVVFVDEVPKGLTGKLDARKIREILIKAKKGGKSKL
How it was run: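 Inhibition of purified Photinus luciferase is measured by luminescence. Substrate levels (D-luciferin, ATP) sit at their KM values. Each compound is tested in a concentration series.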

[3] = qHTS assay to identify small molecule agonists of the constitutive androstane receptor (CAR) signaling pathway - cell viability counter screen (AID 1224836); also: series mostly up to about 92 µM; nearly all actives have a fitted effect of over 45% in size
How it was run: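 HepG2 cells stably carrying hCAR and a CYP2B6-2.2kb reporter were plated 4 h, then given compounds at 15 concentrations plus PK11195 (final 0.75 uM). After 23 h at 37 C, viability was read by CellTiter-Fluor fluorescence.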

[4] = qHTS assay to identify small molecule antagonists of the constitutive androstane receptor (CAR) signaling pathway - cell viability counter screen (AID 1224837); also: series mostly up to about 92 µM; nearly all actives have a fitted effect of over 45% in size
How it was run: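 Multiplexed cytotoxicity read-out for the CAR antagonist screen: double-stable HepG2-CYP2B6-hCAR cells co-treated with 50 nM CITCO (final) and compound over 15 concentrations, incubated 23 hr, then assessed by CellTiter-Fluor fluorescence.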

[5] = target: Nuclear receptor subfamily 1 group I member 3 (Homo sapiens) (UniProt Q14994); test: qHTS assay to identify small molecule antagonists of the constitutive androstane receptor (CAR) signaling pathway (AID 1224838); also: nearly all actives have a fitted effect of over 40% in size
Sequence of Nuclear receptor subfamily 1 group I member 3 (Homo sapiens) (Q14994 whole entry, looked up): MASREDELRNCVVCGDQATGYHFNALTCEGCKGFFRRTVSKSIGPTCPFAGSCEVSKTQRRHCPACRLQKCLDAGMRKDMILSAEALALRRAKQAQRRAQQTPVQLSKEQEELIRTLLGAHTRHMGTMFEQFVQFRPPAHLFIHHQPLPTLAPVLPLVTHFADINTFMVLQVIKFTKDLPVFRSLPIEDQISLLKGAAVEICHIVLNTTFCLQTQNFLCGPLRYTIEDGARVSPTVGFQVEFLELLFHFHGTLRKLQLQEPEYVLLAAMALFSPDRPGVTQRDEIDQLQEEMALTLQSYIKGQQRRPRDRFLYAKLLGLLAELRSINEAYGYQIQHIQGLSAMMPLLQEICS
How it was run: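 Compounds were titrated across 15 concentrations onto HepG2 cells double-stably expressing hCAR and a CYP2B6-2.2kb reporter, together with 50 nM CITCO (final). After 24 h at 37 C, luciferase activity was measured by luminescence.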

[6] = target: Nuclear receptor subfamily 1 group I member 3 (Homo sapiens) (UniProt Q14994); test: qHTS assay to identify small molecule agonists of the constitutive androstane receptor (CAR) signaling pathway (AID 1224839);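 also: HepG2 cells stably carrying human CAR and a CYP2B6 luciferase reporter; series mostly up to about 92 µM; nearly all actives have a fitted effect of over 15% in size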
How it was run: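 HepG2 cells stably expressing hCAR and a CYP2B6-2.2kb luciferase reporter were treated with compounds at 15 concentrations plus 0.75 uM PK11195 (final) for 24 h at 37 C; luminescence was read after ONE-Glo addition.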

[7] = qHTS assay to identify small molecule antagonists of the estrogen related receptor signaling pathway with the pleiotropic PPARgamma coactivator (PGC) from Tox21 10K library - cell viability counter screen (AID 1224840; active = well fitted cell-killing curve with a large enough effect in the repeat runs, not every such curve was filed as active; also: nearly all actives have a fitted effect of over 40% in size)
How it was run: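 Step one, plate 2,000 PGC/ERR cells per well; step two, incubate 6 h at 37 C/5% CO2; step three, pin-transfer compounds; step four, incubate 17.5 h; step five, add CellTiter-Fluor and read fluorescence after 30 min.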

[8] = qHTS assay to identify small molecule agonists of the hypoxia (HIF-1) signaling pathway - cell viability counter screen (AID 1224844; calls by dose curve; also: nearly all actives have a fitted effect of over 50% in size)
How it was run: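 Tox21 10K compounds were added to HRE-bla ME-180 cells (0.5% dialyzed FBS) and incubated 17 hrs at 37C; ATP-based CellTiter-Glo luminescence then reported cell viability in the same wells.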

[9] = qHTS assay to identify small molecule agonists of H2AX (AID 1224845; active = well fitted activation curve with a large enough effect in the signal ratio in the repeat runs, not every such curve was filed as active; the % refers to the signal ratio)
How it was run: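 Phospho-H2AX Ser139 measured by HTRF (ex 320 nm; em 665 and 620 nm) after 24 hr antibody incubation. Compounds, 15 concentrations, 0.76% DMSO, were applied to CHO-K1 cells for 3hr at 37C before lysis.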

[10] = qHTS assay to identify small molecule agonists of the hypoxia (HIF-1) signaling pathway (AID 1224846; active = well fitted activation curve with a large enough effect in the signal ratio in the repeat runs, not every such curve was filed as active; the % refers to the signal ratio)
How it was run: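 Steps: seed ME-180 HRE-bla cells (2,000/well, 0.5% dialyzed FBS); incubate 5 hrs at 37C; pin-transfer compounds or DMSO; incubate 17 hrs; add LiveBLAzer B/G substrate CCF4-AM; measure reporter activation by FRET.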

[11] = qHTS assay to identify small molecule agonists of H2AX - cell viability counter screen (AID 1224847; calls by dose curve; also: top concentration of the series differs between compounds; nearly all actives have a fitted effect of over 30% in size)
How it was run: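 Wild-type CHO-K1 cells (10% FBS medium) were plated overnight at 37C, exposed to compounds at 15 concentrations for 3 hr at 37C (0.76% DMSO final), and viability was read as CellTiter-Glo luminescence after 30 min at room temperature.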

[12] = qHTS RealTime-Glo MT Cell Viability Assay in HEK293 cells - 32 hour (AID 1224868); also: top concentration of the series differs between compounds; nearly all actives have a fitted effect of over 50% in size
How it was run: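 Homogeneous bioluminescent viability format in HEK293 cells (600 cells/well). Following 5 h at 37 C/5% CO2, 23 nL compound was pintooled; the signal was measured repeatedly during 40 h incubation.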

[13] = A CellTox Green Cytotoxicity Assay to monitor cytotoxicity in HEK293 cells - 0 hour (AID 1224869); also: nearly all actives have a fitted effect of over 50% in size
How it was run: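 Cytotoxicity was tracked continuously in HEK293 cells by a DNA-binding dye excluded from viable cells. Compounds were transferred in DMSO 5 h after seeding; fluorescence was recorded at intervals up to 40 h.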

[14] = qHTS RealTime-Glo MT Cell Viability Assay in HepG2 cells - 40 hour (AID 1224870); also: nearly all actives have a fitted effect of over 50% in size
How it was run: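 Real-time viability: cells seeded at 600 per well together with NanoLuc and cell-permeant prosubstrate, compounds added after 5 h incubation. Luminescence tracked at 0, 8, 16, 24, 32 and 40 h of exposure.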

[15] = qHTS assay to identify small molecule agonists of the estrogen related receptor signaling pathway with the pleiotropic PPARgamma coactivator (PGC) from Tox21 10K library (AID 1224842); also: nearly all actives have a fitted effect of over 15% in size
How it was run: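 Luminescence from One-Glo (30 min, room temperature) measured after PGC/ERR cells had 18 h at 37 C with pinned compound (23 nL in DMSO). Cells had been seeded at 2,000 per well and pre-incubated 6 h.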

[16] = target: Thyrotropin receptor (Homo sapiens) (UniProt P16473); test: qHTS assay to identify small molecule agonists of the thyroid stimulating hormone receptor (TSHR) signaling pathway (AID 1224843; calls by dose curve; also: nearly all actives have a fitted effect of over 45% in size)
Sequence of Thyrotropin receptor (Homo sapiens) (P16473 whole entry, looked up): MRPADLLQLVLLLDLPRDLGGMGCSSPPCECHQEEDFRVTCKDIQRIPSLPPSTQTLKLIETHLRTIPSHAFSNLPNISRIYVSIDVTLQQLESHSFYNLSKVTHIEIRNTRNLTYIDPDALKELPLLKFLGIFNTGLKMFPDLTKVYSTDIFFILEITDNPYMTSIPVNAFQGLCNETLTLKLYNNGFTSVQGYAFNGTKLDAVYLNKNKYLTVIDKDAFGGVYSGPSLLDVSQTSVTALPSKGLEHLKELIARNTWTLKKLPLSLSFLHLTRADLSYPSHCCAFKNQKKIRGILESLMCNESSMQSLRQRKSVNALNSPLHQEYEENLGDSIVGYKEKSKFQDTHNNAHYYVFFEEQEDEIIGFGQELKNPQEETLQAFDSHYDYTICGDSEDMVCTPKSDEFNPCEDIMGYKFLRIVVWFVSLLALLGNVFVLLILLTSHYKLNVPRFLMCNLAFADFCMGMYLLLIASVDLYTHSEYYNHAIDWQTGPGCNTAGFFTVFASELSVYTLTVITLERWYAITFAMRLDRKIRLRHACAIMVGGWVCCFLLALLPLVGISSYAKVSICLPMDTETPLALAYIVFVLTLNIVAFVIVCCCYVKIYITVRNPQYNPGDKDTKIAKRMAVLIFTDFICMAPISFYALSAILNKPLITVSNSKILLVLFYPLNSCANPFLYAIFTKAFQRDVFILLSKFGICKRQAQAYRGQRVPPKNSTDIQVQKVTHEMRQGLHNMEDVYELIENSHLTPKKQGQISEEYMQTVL
How it was run: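 HEK293 cells stably bearing the thyrotropin receptor were plated at 800 cells/well and challenged with compound (30 min, RT). Accumulated cAMP was quantified via cAMP-d2 competing for cryptate-tagged antibody.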

[17] = qHTS assay to identify small molecule antagonists of the estrogen related receptor (ERR) signaling pathway from Tox21 library (AID 1224848); also: nearly all actives have a fitted effect of over 50% in size
How it was run: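 Reading was by luminescence 30 min after ONE-Glo addition. Before that, ERR cells at 2,000 per well had rested 6 h at 37 C/5% CO2 and then received pin-tooled compounds in DMSO for 18 h at 37 C.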

[18] = qHTS assay to identify small molecule agonists of the estrogen related receptor (ERR) signaling pathway from Tox21 library (AID 1224849; calls by dose curve; also: nearly all actives have a fitted effect of over 15% in size)
How it was run: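 Agonist signal is luciferase luminescence from an ERR reporter cell line treated 18 h at 37 C with DMSO-dissolved compounds, read 30 min after ONE-Glo addition at room temperature.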

[19] = qHTS RealTime-Glo MT Cell Viability Assay in HepG2 cells - 24 hour (AID 1224867); also: nearly all actives have a fitted effect of over 50% in size
How it was run: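 Cell number in HepG2 cultures estimated from NanoLuc luminescence generated by metabolic reduction of a prosubstrate by living cells. The homogeneous, nonlytic format allowed repeated reads at 0, 8, 16, 24, 32 and 40 h of compound exposure.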

[20] = qHTS assay to identify small molecule antagonists of the estrogen related receptor signaling pathway with the pleiotropic PPARgamma coactivator (PGC) from Tox21 10K library (AID 1224841; call rule not given here)
How it was run: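 Antagonism in this quantitative HTS is taken from loss of luciferase signal in PGC/ERR cells. Cells (2,000/well) are treated with compounds in DMSO after a 6 h settling period and read by One-Glo luminescence after 18 h.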

Measured: Potency

OCCc1ccccn1
not listed: [15] | [16] | [17] | [18] | [19] | [20]
inactive: all other assays above

COc1cc(-c2ccc(=O)[nH]n2)ccc1OC(F)F
not listed: [9] | [10] | [15] | [16] | [17] | [18] | [19] | [20]
inactive: all other assays above

CCCC(C)C(=O)OCC (stereo not drawn)
not listed: [7] | [9] | [13] | [20]
inactive: all other assays above

NCCCC[C@H](N[C@@H](CCc1ccccc1)C(=O)O)C(=O)N1CCC[C@H]1C(=O)O
not listed: [6] | [10] | [15] | [16] | [17] | [18] | [20]
inactive: all other assays above

OCCCCCO
not listed: [7]
inactive: all other assays above

O=C(O)CCSCCC(=O)O
not listed: [7] | [10] | [15] | [17] | [18] | [19] | [20]
inactive: all other assays above

CC(C(=O)O)c1cccc(Oc2ccccc2)c1 (stereo not drawn)
not listed: [10] | [15] | [16] | [17] | [18] | [20]
inactive: all other assays above

CC(C)CC(C)(N)C#N (stereo not drawn)
not listed: [9] | [10] | [13] | [15] | [16] | [17] | [18] | [20]
inactive: all other assays above
